The full ranking holds about 33,000 sequences; the median of “E-score (dimensionless, -0.5 to 0.5)” is about -0.058, and the highest 2% start at about 0.35. Only a selection was taken, and the highest values are over-represented in it overall.
test system: MvaT; assay: PBM 8-mer E-score (mean of HK and ME arrays) (E-score (dimensionless, -0.5 to 0.5)); higher = stronger relative binding preference
How it was run: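 Reported values are rank-based E-scores, taken as the mean of two universal arrays and parsed with a custom script. Each 8-mer score falls between -0.5 and 0.5. The arrays, ME and HK, were double-stranded 60-mers with a constant 25-mer primer region and a variable 35-mer region covering all 8-mers. They were probed, by an earlier protocol, with full-length P. aeruginosa MvaT carrying an N-terminal glutathione S-transferase fusion.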

Sequence	PBM 8-mer E-score
AGAATTAA	0.301
ACAATCAA	0.21
TTGATAAA	0.253
AAGCACAG	-0.107
GTATTAGA	0.267
AGGCGAGA	-0.0992
ATTTTTCC	0.0867
GCTCACAC	-0.19
CTATACAG	0.00215
GATATATA	0.469
CTGCAGTA	0.129
TACAATAA	0.328
TAGTTAAA	0.273
AGAAATAG	0.216
GACAAATA	0.297
AGTTTAAC	0.244
GATATCTA	0.267
CCCTCACA	-0.151
ATATAAAC	0.433
ATATACAA	0.406
ACATTTAA	0.388
ACAATTAA	0.347
AATTACAA	0.367
ACACCATA	0.0603
CGCCTAAG	-0.113

Sequence	PBM 8-mer E-score
AGGAGCAG	-0.32
CCGACACG	-0.209
AAGAAGAC	-0.0906
ATATATCA	0.427
CAGTGTCC	-0.176
TTAAATAA	0.445
CCTGCCTC	-0.249
GCATACCC	0.0205
GTTTTTTA	0.248
AAGTTAGT	0.322
CTTAATAC	0.286
GGAAATAA	0.31
ATTATCAG	0.354
CATAATTA	0.421
CATATATC	0.398
AAATGTAA	0.373
ACTATGTG	0.172
AGTTAAAG	0.209
AAGATCGC	-0.0523
AGATATAC	0.155
CTATATGC	0.227
ACGTGGCC	-0.18
CTCATATC	-0.0618
ATAAAGAT	0.333
ACTAAAAA	0.193

Sequence	PBM 8-mer E-score
CAATAGTA	0.264
AATAAGGT	0.224
AAATGTAC	0.14
ACTTTAAC	0.326
CTTATTTC	0.291
CTTGCCCA	-0.191
CCTGGGTC	-0.264
ATTATTAA	0.446
CATATCTA	0.122
GTTTACTA	0.147
ATAAATTC	0.309
GAATAAGA	0.201
AAGTCTCT	0.0309
GGATAATA	0.403
CAGTAGCA	0.0532
AACTCTGC	0.143
AATGGGGT	0.0941
ATCAGTCG	-0.0941
ATAATTGG	0.308
ACAATTAT	0.378
ATATTGTA	0.376
CTAATCAA	0.102
AGATCTCG	-0.173
GATATACA	0.205
GGACTCCC	-0.283

Sequence	PBM 8-mer E-score
AAAGTGAT	0.155
ATAACATA	0.359
ACAAAATG	0.0821
CCAAGTTC	0.0376
CGCAACCC	-0.0943
TCGAATCA	-0.0287
CAAAGATG	0.0517
CCCGCGTA	-0.177
ATGGAGTA	0.0119
CCATAAGG	-0.19
AGTTCAGG	0.0672
CGAAATGC	-0.0574
CTTCACTC	-0.239
GCGATTCC	-0.0999
TGTTAACA	0.33
ACCCATTA	0.241
AGGTATAA	0.291
AGTAATAT	0.418
CATTTTAA	0.176
ATGTTGGG	0.105
GGACACGA	-0.163
CAAATATG	0.264
ATATTAGG	0.309
AGAAATAA	0.37
GCAGTATA	0.287

Sequence	PBM 8-mer E-score
AGTAAATA	0.361
ATACATTA	0.39
AGCGCAAA	0.162
ATACACAG	0.0306
ATTCCGGA	0.138
AACTCGGT	-0.0107
ATGTTTAG	0.212
AGCATATA	0.383
CTATATAC	0.377
GTGTAATA	0.342
TAGCTATA	0.241
GTAGGCAA	-0.171
GCCAGAAC	-0.0482
AAGAGGTC	-0.209
GACTAATA	0.297
CACTATAA	0.312
CGTGAGAA	0.0476
CGCTTGCC	-0.327
CCCATCGG	-0.267
AGTATTTC	0.207
AACTTCAA	0.345
CCTCAACC	-0.226
ATCCTGGA	0.0568
CTTTAAAC	0.229
AAAACTTT	0.354

Sequence	PBM 8-mer E-score
AGTAATTG	0.293
AACTTATA	0.415
CATATATA	0.451
GATAAGAA	0.121
CGTGTCCA	-0.105
CTTAATCA	0.174
CAATAAAA	0.286
AGTCTAAC	0.049
AAATTTTA	0.35
GGCGATAA	0.137
CGAATATA	0.355
AGCTGTCA	-0.156
ACATACAA	0.362
AAATATGG	0.278
CTTATTTA	0.391
ACTTAAGT	0.314
GTATTTGA	0.319
ATCGGTAA	-3.6e-06
AGCTAAGA	-0.0322
ATAAACTC	0.269
ATTTTACA	0.371
CGTGCGGA	-0.146
CGTATATC	0.143
AATATTGC	0.307
AGGGGGAG	-0.246

Sequence	PBM 8-mer E-score
CAATAATG	0.322
GGTAATTA	0.286
TACTGTAA	0.336
ATTTAAGG	0.101
CACCAGCC	-0.0802
CTTTAGAC	0.0841
ACGTATTA	0.356
ATATAAGA	0.388
AACTGGGG	-0.149
AAATATCT	0.277
TTAAGTAA	0.328
GAAACAGA	-0.0327
ACAACCTG	-0.038
TATAACGA	0.374
GAATAACA	0.2
ACCCGTTG	-0.195
TACGCACA	0.0888
ATATACTG	0.322
CAATACAA	0.199
CTGGCATC	-0.181
GGGACGGA	-0.273
GCTATAGA	-0.132
ATAAATCC	0.25
CCACGACA	0.011
TCTCATAA	0.0817

Sequence	PBM 8-mer E-score
ACCAGGAG	-0.239
ATAAGTTG	0.342
AAATAACC	0.375
CGAATTAA	0.308
GCGTTATA	0.252
ATTCAAAC	0.174
CCATATTA	0.353
GAATTAGA	0.106
TAAACTTA	0.352
GTTAATGA	0.264
AAAATGAA	0.226
GATATTAA	0.438
GGCATATA	0.217
CTATACTA	0.156
AACGAGAG	-0.094
TGTAATAA	0.399
ACAACTTG	0.237
CAATTATG	0.329
CCGAATAG	-0.0201
CTTCGTGC	-0.0984
CACAACGA	0.0491
GATTAACA	0.278
GAGATATC	0.163
GTTAATTA	0.415
AACCACTC	0.00691

Sequence	PBM 8-mer E-score
TGGATACA	-0.00533
AGATATTG	0.191
GCAAACAA	0.0823
TATTCTGA	0.132
GCGTATTA	0.193
CCTGGTTC	-0.254
CATTGTAC	0.151
CAGGCAGG	-0.314
AATCCCCG	-0.164
GAGGTAGC	-0.211
AAGTAATG	0.276
CCTTACCG	-0.129
GAAATACA	0.0961
CGTAAATA	0.236
GCGAGTCA	-0.112
ACATTAGG	0.0719
AACTTACT	0.335
ACTGGAAG	-0.0943
CTTAATTC	0.281
ACTTATAA	0.419
TAATACAA	0.397
ACATATGC	0.129
TAATTACA	0.384
GAAACATA	0.343
